PubChem BioAssay (EPA / NIEHS)
Activity calls are given as the source filed them. Rule for the calls: active = hit-call score of the fitted dose curve at least 0.9, where 1 is the maximum; inactive = score below 0.9.

How the values were obtained:
[1] = read-out: Human Leukocyte Antigen - DR isotype (HLADR), HLA-DRA (gene 3122); experiment: BSK_BE3C_HLADR: BioMAP Diversity Plus: BE3C Assay for Human Leukocyte Antigen - DR isotype (HLADR) Biomarker Activity (AID 2283032); details: primary human bronchial epithelial cells; actives raise or lower the signal
Summary of the method: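 Human primary bronchial epithelial cells (BE3C system) exposed to compound for 24 hours; cell-surface HLA-DR measured by ELISA, fitted bidirectionally relative to DMSO. Total protein by SRB in parallel cultures tracked cytotoxicity.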

[2] = read-out: Vascular cell adhesion molecule 1 (VCAM1), VCAM1 (gene 7412); experiment: BSK_4H_VCAM1: BioMAP Diversity Plus: 4H Assay for Vascular cell adhesion molecule 1 (VCAM1) Biomarker Activity (AID 2283033); details: primary human endothelial cells (HUVEC); actives raise or lower the signal
Summary of the method: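 Primary human umbilical vein endothelial cells, 4H stimulation system, treated for 24 h; cell-surface VCAM-1 quantified by ELISA. Bidirectional fitting against DMSO; cytotoxicity tracked by SRB total-protein staining in parallel cultures.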

[3] = read-out: Interferon-gamma inducible Protein 10 (IP10), CXCL10 (gene 3627); experiment: BSK_BE3C_IP10: BioMAP Diversity Plus: BE3C Assay for Interferon-gamma inducible Protein 10 (IP10) Biomarker Activity (AID 2283034); details: primary human bronchial epithelial cells; actives raise or lower the signal
Summary of the method: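 Primary human bronchial epithelial cells, with IP-10 measured by ELISA 24 hours after chemical dosing. Bidirectional fit against DMSO; cytotoxicity checked by SRB total protein staining in parallel cultures.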

[4] = read-out: Monokine induced gamma interferon (MIG), CXCL9 (gene 4283); experiment: BSK_BE3C_MIG: BioMAP Diversity Plus: BE3C Assay for Monokine induced gamma interferon (MIG) Biomarker Activity (AID 2283035); details: primary human bronchial epithelial cells; actives raise or lower the signal;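 note: MIG protein measured by ELISA in BE3C cultures after 24 h of dosing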
Summary of the method: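 ELISA read-out of MIG in human lung bronchial epithelial primary cultures, 24 h post-dosing. Bidirectional curve fit vs DMSO baseline.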

[5] = read-out: Transforming growth factor beta 1 (TGFb1), TGFB1 (gene 7040); experiment: BSK_BE3C_TGFb1: BioMAP Diversity Plus: BE3C Assay for Transforming growth factor beta 1 (TGFb1) Biomarker Activity (AID 2283036); details: primary human bronchial epithelial cells; actives raise or lower the signal
Summary of the method: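 Primary human bronchial epithelial cells dosed with chemical; TGF-b1 measured by ELISA 24 h after dosing. Bidirectional curve fitting against DMSO negative control; SRB total-protein staining in parallel cultures gauged cytotoxicity.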

[6] = read-out: urokinase plasminogen activator (uPA), PLAU (gene 5328); experiment: BSK_BE3C_uPA: BioMAP Diversity Plus: BE3C Assay for urokinase plasminogen activator (uPA) Biomarker Activity (AID 2283038); details: primary human bronchial epithelial cells; actives raise or lower the signal;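 note: uPA protein level quantified by ELISA in cell cultures; uPA read one day after compound addition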
Summary of the method: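 Using confluent primary human lung bronchial epithelial cultures, we dosed chemicals, waited 24 h, then ran a uPA ELISA, fitting bidirectionally against DMSO.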

[7] = read-out: Urokinase-type plasminogen activator receptor (uPAR), PLAUR (gene 5329); experiment: BSK_BE3C_uPAR: BioMAP Diversity Plus: BE3C Assay for Urokinase-type plasminogen activator receptor (uPAR) Biomarker Activity (AID 2283039); details: primary human bronchial epithelial cells; actives raise or lower the signal;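 note: uPAR protein level measured by ELISA on the cells; cells exposed to compound for one day before measurement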
Summary of the method: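 Primary human bronchial epithelial cells dosed for 24 h; uPAR quantified by ELISA with bidirectional fitting against DMSO. Overt cytotoxicity assessed in parallel cultures by SRB total-protein staining (0.1% SRB, 560 nm).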

[8] = read-out: Interleukin-6 (IL6), IL6 (gene 3569); experiment: BSK_CASM3C_IL6: BioMAP Diversity Plus: CASM3C Assay for Interleukin-6 (IL6) Biomarker Activity for (AID 2283040); details: primary human coronary artery smooth muscle cells; actives raise or lower the signal
[9] = read-out: Tissue plasminogen activator (tPA), PLAT (gene 5327); experiment: BSK_BE3C_tPA: BioMAP Diversity Plus: BE3C Assay for Tissue plasminogen activator (tPA) Biomarker Activity (AID 2283041); details: primary human bronchial epithelial cells; actives raise or lower the signal;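 note: tPA level quantified by ELISA one day after compound addition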
Summary of the method: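 Primary human bronchial epithelial cells in the BE3C system, exposed to compound for 24 h. tPA was quantified by ELISA; DMSO served as baseline, with gain or loss of signal fitted. Cytotoxicity checked in parallel cultures by SRB total-protein staining.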

[10] = read-out: Interleukin-8 (IL8), CXCL8 (gene 3576); experiment: BSK_CASM3C_IL8: BioMAP Diversity Plus: CASM3C Assay for Interleukin-8 (IL8) Biomarker Activity (AID 2283042); details: primary human coronary artery smooth muscle cells; actives raise or lower the signal;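 note: IL-8 protein level quantified by ELISA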
[11] = read-out: Human Leukocyte Antigen - DR isotype (HLADR), HLA-DRA (gene 3122); experiment: BSK_CASM3C_HLADR: BioMAP Diversity Plus: CASM3C Assay for Human Leukocyte Antigen - DR isotype (HLADR) Biomarker Activity (AID 2283043); details: primary human coronary artery smooth muscle cells; actives raise or lower the signal;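 note: cell-surface HLA-DR protein level quantified by ELISA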
[12] = read-out: Macrophage colony-stimulating factor (MCSF), CSF1 (gene 1435); experiment: BSK_CASM3C_MCSF: BioMAP Diversity Plus: CASM3C Assay for Macrophage colony-stimulating factor (MCSF) Biomarker Activity (AID 2283044); details: primary human coronary artery smooth muscle cells; actives raise or lower the signal;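 note: M-CSF protein amount quantified by ELISA after 24 h exposure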
[13] = read-out: Low-density lipoprotein receptor (LDLR), LDLR (gene 3949); experiment: BSK_CASM3C_LDLR: BioMAP Diversity Plus: CASM3C Assay for Low-density lipoprotein receptor (LDLR) Biomarker Activity (AID 2283045); details: primary human coronary artery smooth muscle cells; actives raise or lower the signal;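 note: LDLR protein level on the cell surface quantified by ELISA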
[14] = read-out: Monocyte Chemoattractant Protein-1 (MCP1), CCL2 (gene 6347); experiment: BSK_CASM3C_MCP1: BioMAP Diversity Plus: CASM3C Assay for Monocyte Chemoattractant Protein-1 (MCP1) Biomarker Activity (AID 2283046); details: primary human coronary artery smooth muscle cells; actives raise or lower the signal;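 note: MCP-1 level quantified by ELISA 24 h after dosing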
[15] = BSK_CASM3C_Proliferation: Cell Proliferation Assessment in the BioMAP Diversity Plus: CASM3C Assay (AID 2283047); details: primary human coronary artery smooth muscle cells;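 note: sulforhodamine B total protein stain as relative cell number at 560 nm; sub-confluent cells exposed 48 h before staining; fitted both ways against DMSO so gain or loss of cell number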
[16] = read-out: Monokine induced gamma interferon (MIG), CXCL9 (gene 4283); experiment: BSK_CASM3C_MIG: BioMAP Diversity Plus: CASM3C Assay for Monokine induced gamma interferon (MIG) Biomarker Activity (AID 2283048); details: primary human coronary artery smooth muscle cells; actives raise or lower the signal;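 note: MIG protein level measured by ELISA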
[17] = read-out: serum amyloid A (SAA), SAA1 (gene 6288); experiment: BSK_CASM3C_SAA: BioMAP Diversity Plus: CASM3C Assay for serum amyloid A (SAA) Biomarker Activity (AID 2283049); details: primary human coronary artery smooth muscle cells; actives raise or lower the signal;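 note: SAA protein level quantified by ELISA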
[18] = BSK_CASM3C_SRB: Viability Assessment in the BioMAP Diversity Plus: CASM3C Assay (AID 2283050); details: primary human coronary artery smooth muscle cells
[19] = read-out: Thrombomodulin, THBD (gene 7056); experiment: BSK_CASM3C_Thrombomodulin: BioMAP Diversity Plus: CASM3C Assay for Thrombomodulin Biomarker Activity (AID 2283051); details: primary human coronary artery smooth muscle cells; actives raise or lower the signal;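 note: thrombomodulin protein level measured by ELISA 24 h after dosing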
[20] = read-out: Plasminogen activator inhibitor-1 (PAI1), SERPINE1 (gene 5054); experiment: BSK_BE3C_PAI1: BioMAP Diversity Plus: BE3C Assay for Plasminogen activator inhibitor-1 (PAI1) Biomarker Activity (AID 2283037); details: primary human bronchial epithelial cells; actives raise or lower the signal
Summary of the method: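 Primary human bronchial epithelial cells (BE3C system) exposed 24 h; PAI-1 quantified by ELISA. Parallel sulforhodamine B staining of total protein flags cytotoxicity. Bidirectional fit versus DMSO.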

Measured: AC50

CN(C)C(=O)NC1(c2ccccc2)CCN(CCC[C@]2(c3ccc(Cl)c(Cl)c3)CCCN(C(=O)c3ccccc3)C2)CC1
active: [13] 5 µM | [14] 0.037 µM
not listed: [20]
inactive: all other assays above

O=C1NC(=O)C(c2ccccc2)(c2ccccc2)N1
inactive: all assays above

O=C(O)c1[nH]n(-c2ccc(S(=O)(=O)O)cc2)c(=O)c1N=Nc1ccc(S(=O)(=O)O)cc1
inactive: all assays above

NC=O
inactive: all assays above

C=CCc1ccc(OC)c(OC)c1
inactive: all assays above

CN(C)C(=O)NC1(c2ccccc2)CCN(CC[C@@]2(c3ccc(F)c(F)c3)CN(C(=O)c3ccccc3)CCO2)CC1
inactive: all assays above

CCCC[C@H]1CN(CC2CCOCC2)C(=O)OC12CCN(C1(C)CCN(C(=O)c3c(C)ncnc3C)CC1)CC2
inactive: all assays above
